Measurements reported in PubChem BioAssay AID1159614 (National Center for Advancing Translational Sciences (NCATS), 2016).
The campaign covered roughly 45,000 compounds. About 65 (0.1%) were called active. Calls follow the shape of the dose curve; as a rule, active = well fitted activation curve with a large enough effect; inconclusive = small, poorly fitted or top-dose-only effect; inactive = no such curve, though single readings can be large or run the other way. For the sample, actives were picked, then their nearest neighbours and some compounds at random.

The compounds below were run against Galactocerebrosidase (Homo sapiens) (UniProt P54803) (assay: A Novel Cell-Based Assay to Identify Small Molecules for B -Galactocerebrosidase). Details: 145M-Twi-hGALC-G270D cells (Twitcher mouse brain line with human GALC G270D), HMU-beta-Gal fluorescence, 48 h; series mostly up to 57.5 µM.
Chain of Galactocerebrosidase (Homo sapiens) (P54803 whole entry G286D): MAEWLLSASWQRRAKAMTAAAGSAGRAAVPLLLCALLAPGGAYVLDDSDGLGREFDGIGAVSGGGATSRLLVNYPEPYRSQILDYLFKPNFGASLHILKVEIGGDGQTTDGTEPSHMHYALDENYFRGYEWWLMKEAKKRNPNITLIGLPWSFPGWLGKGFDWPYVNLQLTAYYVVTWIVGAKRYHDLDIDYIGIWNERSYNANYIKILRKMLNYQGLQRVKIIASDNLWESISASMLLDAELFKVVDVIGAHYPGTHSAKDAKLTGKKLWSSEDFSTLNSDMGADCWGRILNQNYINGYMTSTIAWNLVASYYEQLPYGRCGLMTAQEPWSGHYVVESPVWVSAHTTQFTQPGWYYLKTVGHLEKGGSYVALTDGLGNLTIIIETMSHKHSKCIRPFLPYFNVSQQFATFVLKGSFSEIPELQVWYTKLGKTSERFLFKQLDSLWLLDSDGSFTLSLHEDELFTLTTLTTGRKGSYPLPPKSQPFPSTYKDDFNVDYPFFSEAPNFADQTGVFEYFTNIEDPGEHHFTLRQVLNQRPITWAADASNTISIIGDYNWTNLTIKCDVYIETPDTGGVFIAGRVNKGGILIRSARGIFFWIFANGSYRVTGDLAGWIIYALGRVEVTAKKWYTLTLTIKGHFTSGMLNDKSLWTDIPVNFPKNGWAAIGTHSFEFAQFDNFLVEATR
Description: Lysosomal storage diseases (LSDs) are caused by genetic mutations in genes encoding proteins important for normal lysosomal function. Globoid cell leukodystrophy (GLD), mostly known as Krabbe disease, is a prototype of the neurological LSDs caused by deficiency of beta-galactocerebrosidase (GALC). In brain specimens of GLD patients, psychosine levels are substantially elevated. At elevated concentrations, psychosine becomes cytotoxic to neuronal cells, particularly to oligodendrocytes (OLG), neural cells responsible for myelin formation. Therefore, the biochemical disturbances in GLD are manifested by different degrees of brain demyelination resulting in a broad spectrum of neurological manifestations. Most of the FDA-approved therapies are based on enzyme replacement therapeutic (ERT) agents, which treat non-neurological symptoms of Gaucher disease, Fabry disease, few mucopolysaccharidoses and Pompe disease. Unfortunately, in GLD, a primarily neurological LSD, ERT agents, as large molecular weight molecules unable to cross the blood-brain barrier, which makes this an inefficacious therapeutic approach. In GLD, increasing the residual GALC activity just above the critical threshold (~10% of wild type enzymatic activity), the cytotoxic levels of psychosine will be reduced, avoiding the OLGs apoptosis and the subsequent demyelination process. This will translate in disease stabilization and amelioration of GLD patient symptoms.
A cell-based assay in 1,536-well plate format was developed to implement a quantitative high-throughput screening (qHTS) assay using GLD-disease relevant cells to identify small molecules that produce enhancements of the residual enzymatic activity levels of mutants GALC found and prevalent in GLD patients. Compounds that are active may therefore have some therapeutic application for GLD. After the treatment of live cells for a determined period, using a fluorescent GALC specific substrate, the mutant residual GALC activity is measured. This cell-based qTHS assay was used to screen part of the MLPCN library for small molecule able to increase the mutant GALC enzymatic activity. In this assay, increased fluorescent signal corresponds to enhanced levels of mutant GALC residual enzymatic activity. Activation is the desired outcome for this assay.
NIH Chemical Genomics Center [NCGC]
NIH Molecular Libraries Probe Centers Network [MLPCN]
Assay Submitter (PI): Gustavo Maegawa MD,PhD, University of Florida, Gainesville, FL
2)#Two cell lines were established for the assay: 145M-Twi-hGALC-G270D (brain-derived Twitcher cell line stably expressing human GALC-G270D) and 145M-Twi-hGALC-WT (same 145M-Twi stably expressing human GALC wild type). The Twitcher is the murine C57B/6 model for GLD with naturally occurring homozygous nonsense GALC mutation. The 145M-Twi cell line was established at Maegawa lab (Ribbens J et al 2014).
a.#Media: DMEM/F12 (1:1) with 10% fetal bovine-serum (FBS) with penicillin/streptomycin (PS-1X - 100 I.U./mL of penicillin+100 ug/mL of streptomycin).
b.#The 6-Hexadecanoylamino-4-methylumbelliferyl-b-D-galactoside (HMU-B-gal) substrate was prepared as per Wiederschain et al 1992. Using 20-mL borosilicate tubes, 2.20 mg of HMU-b-Gal was added in each tube to prepare substrate-film with a final air-nitrogen stream evaporation to remove all diluent solvents.
c.#The HMUb-Gal substrate buffer consists of 0.2 M Na2HPO4 (sodium phosphate dibasic)/ 0.1 M Citric Acid with the pH adjusted to 5.2 using HCl. Sodium Azide at 0.02% and Sodium Taurocholate (NaTC) at 1 mg/mL were added to this substrate buffer.
d.#The HMU-b-Gal stopping buffer consist of 0.5 M NaHCO3 (sodium bicarbonate) /0.5 M Na2CO3 (sodium carbonate). […] Triton X-100 at 0.25% was added.
4)#Preparation of HMU-b-Gal substrate tubes
Adding 18.6 mL of the HMUb-Gal substrate buffer to each 20-mL tube (2.20 mg of HMU-b-Gal) will reach a concentration of 0.2 mM. Vortex well the tube until the solution is fully homogenized (clear cloudy solution). […]
Also: nearly all actives have a fitted effect of over 65% in size.

Potency, inactive:
CCc1ccc(NC(=O)CCS(=O)(=O)c2cc3c(cc2Cl)NC(=O)CO3)cc1
COc1cccc(CN2CCc3nc(SCC(=O)Nc4ccccc4)[nH]c(=O)c3C2)c1
Cc1ccccc1-c1nc(CS(=O)(=O)CC(=O)Nc2cc(Cl)cc(Cl)c2)c(C)o1
CCc1nnc(SCC(=O)Nc2cc(OC)ccc2OC)nc1CC
O=C(NCCCO)c1nn(-c2ccc(Cl)cc2)nc1CO
Cn1nnc2c(N3CCN(c4ccccc4)CC3)ncnc21
CN1CCN(C(CNC(=O)c2ccccc2F)c2ccc3c(c2)OCO3)CC1 (stereo not drawn)
COc1ccc(CNC(=O)c2ccc3c(O)c(S(=O)(=O)c4ccccc4)c(=O)[nH]c3c2)cc1
CCC(=O)Nc1cccc(C(=O)OCc2cc(=O)n3nc(CC)sc3n2)c1
Cc1cccc(OCCSc2nc3ccc(NC(=O)COc4ccccc4C)cc3s2)c1
Cc1cccc(CSc2nc3ccncc3n2CC(=O)N(C)C2CCCCC2)c1
Cc1ccccc1CSc1nc(-c2ccccc2)nc2c1Cc1c(CO)cnc(C)c1O2
O=C(Nc1nc2c(s1)CCCC2)c1ccccc1F
COc1ccc(CNC(=O)CSc2n[nH]c(-c3ccc(F)cc3)n2)cc1
COc1ccc(CNS(=O)(=O)c2ccc(-c3cnc(C4CC4)o3)cc2)cc1
CCc1nc2ccc(C(=O)N3CCN(c4cc(Cl)ccc4C)CC3)cc2nc1CC
Cc1ccc(NC(=O)c2ccc(CN3CC(=O)N4CCCCC4C3=O)cc2)c(Cl)c1 (stereo not drawn)
COc1cccc(NC(=O)Nc2ccc3c(c2)N(C)C(=O)c2ccccc2S3)c1
COc1ccccc1-c1nnc(SCC(N)=O)o1
Cc1cccc(C(=O)Nc2ccc(S(=O)(=O)N3CCCCC3c3cccnc3)cc2)c1 (stereo not drawn)
CCc1ccc(NC(=O)c2sc3nc4c(cc3c2N)CN(CC)CC4)cc1
Cc1ccccc1NC(=O)CN1C(=O)C(C)(C)c2ccccc21
Cc1ccc(C(=O)Nc2ccc(OCc3cc(=O)n4c5c(sc4n3)CCCC5)cc2)cc1
COc1ccc(NC(=O)CSc2nccn2Cc2ccc3c(c2)OCO3)cc1
CCOC(=O)c1c(S(=O)(=O)N2CCC(C(=O)NCc3ccccc3OC)CC2)c(C)n(C)c1C
O=C(Nc1ccccc1Br)c1cc(CN2CCCC2)on1
COc1ccc(S(=O)(=O)NCc2cccn2Cc2cccc(C)c2)cc1Cl
Cc1cccc(Cn2c(=O)n(CCC(=O)NCCc3ccc(Cl)cc3)c(=O)c3sccc32)c1
Cc1noc2ncnc(NCc3ccccc3Cl)c12
CCOc1ccc(CCNC(=O)CN(c2ccc(C)cc2)S(=O)(=O)N(C)C)cc1OCC
COc1ccc(C)cc1NC(=O)CCc1c(C)nn(-c2ccc(N3CCOCC3)nn2)c1C
CCc1ccc(N2C(=O)CN(S(=O)(=O)CC)CC2(C)C(=O)NC2CCCCC2)cc1 (stereo not drawn)
Cc1ccc(Cc2nc3ccccc3nc2SCC(=O)Nc2cccc(C(F)(F)F)c2)cc1
Cc1ccc(-n2c(SCC(=O)c3ccccc3)nc3c([nH]c4ccccc43)c2=O)cc1
CC(=O)OC1=C(C(C)=O)N(Cc2ccccc2)S(=O)(=O)c2ccccc21
Brc1cccc(-c2nnn3c2nc(NC2CCCCC2)c2ccccc23)c1
Cc1cccc(N2CCN(C(=O)CCSCc3ccccc3F)CC2)c1C
COc1ccc(-c2c(C)nn3c(N4CCC(C(=O)NCCC(C)C)CC4)cc(C)nc23)cc1OC
Cc1cccc(NC(=O)Cn2c(=O)n(CCC(C)C)c(=O)c3cccnc32)c1
O=[N+]([O-])c1cc(-c2nc(-c3ccccc3)no2)ccc1NCc1ccco1
Cc1cc(NC(=O)c2ccc(-c3ccc(Cl)cc3)o2)cc(-c2nc3ncccc3o2)c1O
CCN(CC)c1ccc(NC(=O)Cn2nc3c(cc2=O)CCCC3)c(C)c1
Oc1c(C(c2ccccc2Cl)N2CCOCC2)sc2nc(-c3ccco3)nn12 (stereo not drawn)
